PrP 5UTR inh = inhibition of PrP 5' UTR reporter expression | cell-based PrP 5' UTR mRNA reporter, plate reader | inhibition, % (concentration not given with the values) | 340,000 compounds, 0.35% hits | AID 488862; in the data active = inhibition above about 52%; also: 0 = median of the neutral control wells
PrPC TRFRET = reduces human prion protein on the cell surface. P04156. cell surface PrPC, TR-FRET read-out. inhibition, % at 13.8 µM. 370,000 compounds, 0.43% hits. AID 720596; in the data active = inhibition above about 24%; also: 0% = median of the test wells and 100% = reference compound wells
PfHsp40 rescue = restores yeast growth despite PfHsp40 toxicity; S. cerevisiae expressing PfHsp40, growth rescue, ATP luminescence; growth rescue, % at 12.5 µM; 340,000 compounds, 0.68% hits; AID 504582; in the data active = growth rescue above about 28%, passing the limit was not always enough;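 also: yeast W303a lacking pdr1 and pdr3 grown in galactose medium; growth measured after three days at 30 °C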
PriA SSB inh = K. pneumoniae PriA-SSBct interaction inhibition; AID 1272365; AlphaScreen SSBct-PriA binding, biotinylated peptide; inhibition, % at 33 µM; 430,000 compounds, 0.6% hits; in the data active = inhibition mostly above about 37%, no sharp cut-off; inactive = mostly below about 20%;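 also: plate controls were negative control peptide for no effect and reference peptide for full effect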
MazF activator = MazEF (E. coli) toxin RNase activation | AID 504720 | FAM/BHQ RNA-DNA oligo cleavage fluorescence, 5 h | P0AE70 | activation, % at 20 µM | 350,000 compounds, 0.32% hits; in the data active = activation above about 50%
PrPC TRFRET cf = cell surface PrPC inhibition, TR-FRET confirmation | shares compounds with PrPC TRFRET | cell surface PrPC level | inhibition, % at 13.8 µM | 1,500 compounds, 65% hits | AID 743200; in the data active = inhibition above about 25%
LD9 tox = kills or reduces viability of LD9 cells in PrPc counter-screen; AID 743201; LD9 cells cytotoxicity, luminescence viability; shares compounds with PrPC TRFRET; 1,500 compounds, 29% hits; inhibition, % at 13.8 µM; in the data active = inhibition above about 9.5%
The depositor's hits bear a star; / = no result shown. In the library only some 1.8% were active in any assay of this set; here they are far more common.

SMILES	PrP 5UTR inh	PrPC TRFRET	PfHsp40 rescue	PriA SSB inh	MazF activator	PrPC TRFRET cf	LD9 tox
COc1ccccc1C=NNC(=O)CSc1cc(C)nc2ccccc12	/	/	/	-16	/	/	/
COCc1cccc(-c2csc(C(NC(C)=O)c3cccc(F)c3)n2)c1 (centres undefined)	/	-2	/	/	/	/	/
Cc1cc2ccccc2n1CCNC(=O)C1CC1	-10	28*	1	-3	-22	7	-2
Cc1cccc(C)c1OCc1cc(C(=O)N2CCN(c3ccccc3)CC2C)no1 (centres undefined)	8	3	-1	3	-15	/	/
Cc1ccc2c(CC(=O)Nc3ccc4c(c3)OCO4)cc(=O)oc2c1	/	/	/	3	/	/	/
CCc1ccccc1OCC(=O)NNCC(=O)Nc1cccc(C#N)c1	-19	-7	-2	-15	-1	/	/
c1ccc(Cc2nnc(Sc3ccccc3)c3ccccc23)cc1	-70	53*	0	-2	-3	71*	-14
O=C1c2cccc(O)c2C(=O)c2c(O)cc(CO)cc21	/	/	/	6	-69	/	/
Cc1ccc(C(=O)Nc2ccc3cn[nH]c3c2)cc1S(=O)(=O)N1CCCCC1	-51	26*	14	11	-4	18	0
O=C1NC2=C(C(=O)OC2)C(c2ccc(OC(F)(F)F)cc2)N1 (centres undefined)	-23	-5	-1	-6	10	/	/
C#CCn1c(=NC(=O)c2ccc(Br)s2)sc2cccc(OC)c21	-68	30*	0	-9	-1	81*	3
COc1ccc2[nH]c3c(NCCC4=CCCCC4)ncnc3c2c1	-69	41*	1	9	-1	40*	22*
CC(C)CC(N)c1csc(Nc2cnccn2)n1 (centres undefined)	/	31*	/	/	/	26*	-5
Cc1nc2ccc3nc(NC(=O)c4ccc5c(c4)OCCO5)sc3c2s1	-37	4	-1	-11	-38	/	/
O=S(=O)(Nc1cccc2cccnc12)c1ccccc1	-6	54*	0	-4	2	39*	81*
O=c1[nH]c(CN2CCN(c3ccccc3Cl)CC2)nc2ccsc12	-10	-2	0	-5	5	/	/
CC1=C(C)[N+](=O)C2(O)CCCCC2(C)N1[O-] (centres undefined)	-15	36*	-1	-8	1	4	-4
CCN(CC)C(=O)c1cccc(-c2csc(C(C)(O)c3ccncc3)n2)c1 (centres undefined)	/	40*	/	/	/	30*	7
CC(C)(C)c1ccc(-n2nc(C#N)c(Cl)cc2=O)cc1	-76	69*	146*	1	-3	70*	98*
O=C1N(c2ccccc2)CC2C(c3ccccc3)C(c3ccccc3)N3CCCC123 (centres undefined)	/	2	/	/	/	/	/
O=C(CCSc1ccc(Cl)cc1)N1CCN(c2ccc(O)cc2)CC1	-14	38*	17	24	3	28*	1
CC(C)(C)n1c(O)c(C=Nc2ccc3c(c2)CCC3)c(=O)[nH]c1=O	-5	29*	-1	-18	7	3	-4
CCN(CC1CCCO1)C(=O)C1CCN(C2CCN(Cc3ccccc3C)CC2)CC1 (centres undefined)	-4	-7	-1	0	-8	/	/
CCOC(=O)CSc1nc(C(C)C)nc2ccccc12	-15	110*	-1	-4	3	123*	-1
CC1(c2ccc(Cl)cc2Cl)OCC(Cn2cncn2)O1 (centres undefined)	-17	6	-1	0	10	/	/
SMILES	PrP 5UTR inh	PrPC TRFRET	PfHsp40 rescue	PriA SSB inh	MazF activator	PrPC TRFRET cf	LD9 tox
c1ccc2c(c1)nc(N1CCOCC1)c1nncn12	-3	104*	0	-16	5	2	-3
CCCCCCC(=O)Oc1cccc(N2C(=O)C3CCCCC3C2=O)c1 (centres undefined)	-22	-4	2	4	1	/	/
COc1ccc(-c2nc(-c3cccnc3)no2)cc1	-165	2	-1	-7	1	/	/
O=C(CCl)Nc1nc(-c2ccco2)c(-c2ccco2)s1	-18	44*	4	12	7	32*	-5
Cc1ccc(CNC(=O)c2coc(=O)c3ccccc23)o1	0	-4	1	9	15	/	/
COC(=O)C1=C(C)NC(=S)NC1c1ccc(-c2cc(Cl)ccc2Cl)o1 (centres undefined)	-19	-6	4	-17	-12	/	/
Cc1ccc(C(=O)Oc2ccccc2N2C(=O)C3C4CCC(C4)C3C2=O)cc1 (centres undefined)	-7	9	0	8	-2	/	/
O=[N+]([O-])c1ccc(OCCOCCOc2ccc([N+](=O)[O-])cc2)cc1	-17	-2	0	-1	-4	/	/
O=C(NCc1ccco1)c1cccc(NC(=O)c2ccccc2)c1	-23	27*	-1	-9	-13	28*	9
O=S(=O)(Nc1cccc2cccnc12)c1ccc(S(=O)(=O)N2CCCC2)cc1	-4	37*	0	45*	-7	10	24*
Cc1ncc(CO)c(C=NNC(=O)c2cc3c(s2)CCCC3)c1O	/	/	/	7	/	/	/
COc1cc(NC2CCCCC2O)c2nc(-c3ccc(Cl)cc3)ccc2c1 (centres undefined)	-68	39*	1	-6	-11	6	-2
C#CCOc1cc(C2C3=C(COC3=O)Nc3cc4c(cc32)OCO4)ccc1OC (centres undefined)	29	11	-2	1	-22	/	/
COc1ccc(NC(=O)C(c2cc3c(cc2[N+](=O)[O-])OCO3)N2CCN(C=O)CC2)cc1 (centres undefined)	-17	-7	0	0	5	/	/
Oc1oc(-c2ccccc2)nc1C=Nc1ccccc1	-89	-1	0	-14	5	/	/
Cc1ccc(S(=O)(=O)N2CCCCC2)cc1NC(=O)Cn1ncc(Cl)c(Cl)c1=O	9	31*	-1	-4	-8	-7	94*
CCCC(=O)N1CCN(c2ccc(NC(=O)c3ccc([N+](=O)[O-])o3)cc2)CC1	-31	33*	0	7	2	8	78*
Cc1sc2ncnc(SCC(=O)NC(=O)c3cccn3C)c2c1C	-2	31*	9	3	-13	77*	-5
CCCOc1ccc(C2NC(=S)NC(C)=C2C(=O)c2ccccc2)cc1OC (centres undefined)	-10	50*	0	6	0	53*	-7
COc1ccc(OC)c(CC(=O)Nc2ccc3c(c2)c(=O)n(C)n3Cc2cccc(C(F)(F)F)c2)c1	/	82*	/	/	/	29*	4
Cc1cc(C)cc(NC(=O)c2cccn2-c2ncc(C(F)(F)F)cc2Cl)c1	-27	32*	4	6	-7	17	2
CC(CCc1ccccc1)NC(=O)CCC1=NS(=O)(=O)c2ccc(C(F)(F)F)cc2N1 (centres undefined)	/	/	/	2	/	/	/

Source: PubChem BioAssay (several laboratories)
